Values joined by “and” are separate entries in the source; they are usually repeats but may differ in a detail not shown here. Equal entries are not always repeated. This is part of a sample that, as a whole, favours compounds with a hit. Of some 83,000 tested, about 20% had one in any assay.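 Values shown are percent growth following 48 h exposure of cells in 96-well plates to a single concentration of compound; below 10 was considered active.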 Active and inactive are the calls of the source.
Columns and labels:
Assay in all cases: NCI-60 one-dose screen, 48 h (100 = growth as untreated, 0 = no growth, -100 = all killed)
Settings in all cases: 10 µM unless noted
[1] = system: NCI-H23 lung
[2] = system: NCI-H226 lung
[3] = system: NCI-H322M lung
[4] = system: HOP-62 NSCLC
[5] = system: NCI-H460 lung
[6] = system: HOP-92 NSCLC
[7] = system: NCI-H522 lung
[8] = system: A549/ATCC NSCLC
[9] = system: 786-0 renal
[10] = system: COLO 205 colon
[11] = system: DU-145 prostate
[12] = system: K-562 leukemia
[13] = system: MALME-3M melanoma
[14] = system: MDA-MB-231 breast
[15] = system: RXF 393 renal
[16] = system: SF-268 CNS
[17] = system: SF-295 CNS
[18] = system: SF-539 CNS
[19] = system: UACC-257 melanoma
[20] = system: M14 melanoma

Measured: growth

COC(=O)CCOc1ccccc1
inactive: [1] 85.4% | [2] 105% | [3] 103% | [4] 101% | [5] 101% | [6] 86.2% | [7] 87.9% | [8] 85% | [9] 95.3% | [10] 118% | [11] 110% | [12] 71.7% | [13] 91.8% | [14] 110% | [15] 89% | [16] 108% | [17] 130% | [18] 101% | [19] 82.8% | [20] 106%

CCN(C)c1ccccc1
inactive: [1] 102% | [2] 95.7% | [3] 111% | [4] 108% | [5] 108% | [6] 101% | [7] 99.5% | [8] 105% | [9] 97% | [10] 95.7% | [11] 108% | [12] 110% | [13] 96% | [14] 98.8% | [15] 106% | [16] 99.1% | [17] 91% | [18] 97.7% | [19] 103% | [20] 100%

O=C1C=CC(=O)N1Cc1ccco1
inactive: [1] 81.7% | [2] 97.1% | [3] 85.1% | [4] 94.7% | [5] 50.9% | [6] 102% | [7] 67.8% | [8] 92.1% | [9] 104% | [10] 89.2% | [12] 94.1% | [13] 94.5% | [14] 84% | [15] 68.6% | [16] 89.7% | [17] 72.2% | [18] 108% | [19] 104% | [20] 85.3%
active: [11] 4.25%

COc1ccc2nccc(Cl)c2c1
inactive: [1] 98.4% | [2] 85.1% | [3] 97.1% | [4] 98.4% | [5] 109% | [6] 98.7% | [7] 90.7% | [8] 91.9% | [9] 94.7% | [10] 105% | [11] 101% | [12] 110% | [13] 103% | [14] 102% | [15] 105% | [16] 92.8% | [17] 107% | [18] 104% | [19] 91.9% | [20] 107%

O=c1[nH]c(=O)n(C2OC(CO)C(O)C2O)cc1I (stereo not given)
inactive: [1] 104% and 108% | [2] 91.8% and 117% | [3] 100% and 102% | [4] 101% and 96.4% | [5] 116% and 125% | [6] 77.7% | [7] 80.5% and 112% | [8] 96.3% and 100% | [9] 105% and 108% | [10] 114% and 102% | [11] 117% and 112% | [12] 95.1% and 128% | [13] 100% and 107% | [14] 109% and 111% | [15] 114% and 123% | [16] 102% and 112% | [17] 125% and 102% | [18] 105% and 102% | [19] 97.3% and 101% | [20] 104% and 90.5%

CC(O)CCNC(c1ccccc1)C(O)c1ccccc1 (stereo not given)
inactive: [1] 105% | [2] 111% | [3] 112% | [4] 104% | [5] 106% | [6] 86% | [7] 89.8% | [8] 117% | [9] 97.9% | [10] 117% | [11] 131% | [12] 101% | [13] 123% | [14] 104% | [15] 115% | [16] 111% | [17] 102% | [18] 115% | [19] 108% | [20] 104%

COc1ccc(/C=C/C(=O)O)cc1OC
inactive: [1] 108% and 98.7% | [2] 102% and 107% | [3] 101% and 115% | [4] 104% and 105% | [5] 103% | [6] 89% and 97.1% | [7] 102% and 84% | [8] 99.7% and 104% | [9] 102% and 105% | [10] 104% and 115% | [11] 108% and 111% | [12] 96.7% and 105% | [13] 103% and 122% | [14] 100% and 108% | [15] 107% and 111% | [16] 108% and 99.3% | [17] 107% and 105% | [18] 102% and 105% | [19] 104% and 102% | [20] 101% and 106%

CCN(CC)Cc1cc2[nH]c3c4ccc(Cl)cc4ncc3c2cc1OC
inactive: [1] 68.4% | [2] 84.1% and 93.4% | [3] 93.2% and 87.2% | [4] 80.7% and 87.9% | [6] 60.6% and 78% | [7] 244% and 12.6% | [8] 19.6% and 44.1% | [9] 81% and 86.3% | [11] 10.7% | [13] 77.2% and 107% | [16] 22.9% and 89.1% | [17] 102% and 90.9% | [19] 94.5% and 104%
active: [10] -16.9% and 1.13% | [12] -45.5% | [15] -43.2% and -29.8% | [18] -73.3% and -71.9% | [20] -49.3% and -42.6%
-4.73% (active) and 16.6% (inactive): [14]
0.598% (active) and 14% (inactive): [5]

COc1cc2oc3cc(=O)cc4oc(-c5ccccc5)cc(c2c2c1CCC(c1ccccc1)O2)c43 (stereo not given)
inactive: [1] 87.8% | [2] 64.4% | [3] 101% | [4] 91% | [5] 76.2% | [6] 81.1% | [7] 86.6% | [8] 96.2% | [9] 110% | [10] 98.5% | [11] 79.7% | [12] 42.1% | [13] 117% | [14] 75.8% | [15] 78.6% | [16] 85.1% | [17] 70.5% | [18] 78.7% | [19] 99.9% | [20] 88.2%

Cc1cc(-c2ccc(N=Nc3c(C)nn(-c4ccc(S(=O)(=O)O)cc4)c3O)c(C)c2)ccc1N=Nc1ccc(O)c(C(=O)O)c1
inactive: [1] 99.1% | [2] 82.2% | [3] 107% | [4] 87.7% | [5] 109% | [6] 109% | [7] 87.9% | [8] 104% | [9] 103% | [10] 94% | [11] 108% | [12] 104% | [13] 111% | [14] 97.2% | [15] 113% | [16] 97.6% | [17] 93.4% | [18] 101% | [19] 101% | [20] 107%

c1ccc2c[n+](Cc3ccc4ccccc4n3)ccc2c1
inactive: [1] 69.1% | [2] 85.8% | [3] 104% | [4] 80.1% | [5] 88.4% | [6] 56% | [7] 84.9% | [8] 65.5% | [9] 95.3% | [10] 46.5% | [11] 99.8% | [12] 63.8% | [13] 75.7% | [14] 89.4% | [15] 91% | [16] 85.7% | [17] 91.4% | [18] 82.5% | [19] 56% | [20] 72.3%
